Assay [1] can be described thus: NCI Yeast Anticancer Drug Screen. Data for the rad50 strain (AID 155).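 Note: 0% = growth of vehicle-only cultures of the same strain.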 As to conditions: S. cerevisiae rad50 strain growth inhibition; at 50.0 µM; stronger effect = higher value. The method, boiled down: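 DNA repair mutant yeast, compound exposure, growth read-out; inhibition is taken relative to vehicle.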
A short description of assay [2]: NCI Yeast Anticancer Drug Screen. Data for the mec2-1 strain (AID 157). The following applies: S. cerevisiae mec2-1 strain, at 50.0 µM, stronger effect = higher value. The method, boiled down:
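Cells of the genetically defined mec2-1 yeast strain are incubated with test compound. Inhibition of growth is calculated against vehicle-treated controls.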

Assay [3] can be described thus: NCI Yeast Anticancer Drug Screen. Data for the sgs1 mgt1 strain (AID 161).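 Note: 0% = growth of cultures given vehicle only.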 As to conditions: S. cerevisiae sgs1 mgt1 strain, at 50.0 µM, stronger effect = higher value. The method, boiled down: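 Test agents were incubated with a DNA-repair-mutant yeast strain. Growth was then read and compared against vehicle-treated controls.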
Assay [4] can be described thus: NCI Yeast Anticancer Drug Screen. Data for the cln2 rad14 strain (AID 165).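 Note: 0% = growth equal to vehicle treated cultures.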 The following applies: S. cerevisiae cln2 rad14 strain, at 50.0 µM, stronger effect = higher value. The method, boiled down:
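The screen exposed genetically defined yeast (cln2 rad14) to test compounds and scored growth inhibition relative to vehicle-treated controls.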

Assay [5] is described as follows: NCI Yeast Anticancer Drug Screen. Data for the bub3 strain (AID 167). As to conditions: S. cerevisiae bub3 mutant strain, at 50.0 µM, stronger effect = higher value. The method, boiled down:
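In this screen, a yeast mutant lacking normal mitotic checkpoint function is challenged with compound. Relative growth versus vehicle gives the inhibition value.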

Assay [6] can be described thus: NCI Yeast Anticancer Drug Screen. Data for the mlh1 rad18 strain (AID 175). As to conditions: S. cerevisiae mlh1 rad18 strain growth inhibition; at 50.0 µM; stronger effect = higher value. The method, boiled down:
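Compound-treated yeast growth, normalised to vehicle controls. Strain bears defined DNA repair mutations.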

The panel holds about 79,000 compounds, 15% with a hit somewhere; the sample as a whole holds those more often. Unmarked numbers belong to inactive results. Activity calls are given as the source filed them. Cut-off read from the data, not from the text of the source: active = growth inhibition above about 70%; inactive = the rest.

For `O=C(CCC(=O)Nc1ccc(Cl)c(Cl)c1)Nc1ccc(Cl)c(Cl)c1`, the growth inhibition in assay [1] is 50.9%; in assay [2], 46.5%; in assay [3], 49%; in assay [4], 39.1%; in assay [5], 78.2% (active); in assay [6], 63%.

Turning to `S=c1nc[nH]c2nc[nH]c12`, the growth inhibition in assay [1] was -18%; in assay [2], 0.25%; in assay [3] it was -6.75%; in assay [4], -66.5%; in assay [5], 10.8%; in assay [6], 20.1%.

On to `COc1ccc(CC2(Cc3ccc(OC)cc3)CCOC2=O)cc1`, for which the growth inhibition is -23.1% in assay [1]; -31.9% in assay [2]; -16.1% in assay [3]; 1.2% in assay [4]; 2.25% in assay [5]; -31.4% in assay [6].

`Cc1ccc2[nH]c(=S)n(CCc3ccccc3)c(=O)c2c1`: the growth inhibition is -1.95% in assay [1]; -23% in assay [2]; 29.9% in assay [3]; 6.85% in assay [4]; 10.4% in assay [5]; 13.7% in assay [6].

As for `OCCSc1ccc(Cl)cc1`, the growth inhibition in assay [1] is 14.4%; in assay [2] it was 25.9%; in assay [3], 5.95%; in assay [4], -31.5%; in assay [5], 12.8%; in assay [6], 27.5%.

`CC(=O)c1c(O)cccc1O`: the growth inhibition in assay [1] was -11.8%; in assay [2], -13.8%; in assay [3], -1.75%; in assay [4], 8.7%; in assay [5] it was 8.7%; in assay [6], -3.75%.

As for `CCNC(=O)NCc1cc(C)ccc1C`, the growth inhibition in assay [1] is 7.85%; in assay [2], -12.2%; in assay [3], -11.4%; in assay [4], 19.2%; in assay [5], 6.45%; in assay [6] it was 12.1%.

`C/C(=C1\C(=O)Nc2ccccc21)c1cccnc1`: the growth inhibition in assay [1] was -8.2%; in assay [2], -9.25%; in assay [3], -9.5%; in assay [4], 11.3%; in assay [5] it was -10.4%; in assay [6] it was -7.55%.

Consider `N#CCC(=O)N1CCc2ccccc2C1`, for which the growth inhibition in assay [1] is -30.9%; in assay [2] it was 0.45%; in assay [3], 1.85%; in assay [4], -79.7%; in assay [5], 9.6%; in assay [6], 14.2%.

On to `S=c1[nH]nc2nc3c4ccccc4c4ccccc4c3nn12`, for which the growth inhibition was 53.7% in assay [1]; 22.8% in assay [2]; 10.3% in assay [3]; 14.2% in assay [4]; 21.2% in assay [5]; 25.7% in assay [6].

Take `N=C1N=Nc2nc(C(C(=O)c3cccc([N+](=O)[O-])c3Cl)c3nc4n(c3O)C(=N)N=N4)c(O)n21` (stereo unspecified): the growth inhibition in assay [1] was -2.65%; in assay [2] it was 0.7%; in assay [3], 13.8%; in assay [4] it was -23.5%; in assay [5], -0.15%; in assay [6], 2.8%.

Regarding `Cc1c(C)c2cc3ccc(Cl)cc3nc2c2ccccc12`, the growth inhibition in assay [1] is -7.65%; in assay [2] it was -16.9%; in assay [3], 2.75%; in assay [4] it was -21.6%; in assay [5], 2.9%; in assay [6], 1.7%.

With `CC(=O)CC(=O)Nc1ccccc1[N+](=O)[O-]`, the growth inhibition in assay [1] is -7.05%; in assay [2], -24.4%; in assay [3] it was -0.65%; in assay [4], 15.9%; in assay [5], 7.05%; in assay [6] it was -9.65%.

Consider `NCCCOCCN1CCN(c2ccccc2)CC1`, for which the growth inhibition was -0.75% in assay [1]; -27.2% in assay [2]; 0.75% in assay [3]; -39.5% in assay [4]; 2.95% in assay [5]; 7.25% in assay [6].

With `COc1cccc(Oc2ccc(C)cc2)c1`, the growth inhibition was 17.2% in assay [1]; -12.8% in assay [2]; -18.6% in assay [3]; -19.1% in assay [4]; 8.95% in assay [5]; -21.9% in assay [6].

On to `CCCCCCCN(CCCCCCC)CC(O)c1cc2ccccc2c2cc(Br)ccc12` (stereo unspecified), for which the growth inhibition in assay [1] is -52.9%; in assay [2], -33%; in assay [3] it was -41%; in assay [4], -25%; in assay [5] it was -69.1%; in assay [6] it was -109%.

For `COC(=O)c1cc(=O)[nH]c(=O)[nH]1`, the growth inhibition is -10.6% in assay [1]; -12.8% in assay [2]; -15.8% in assay [3]; 9.45% in assay [4]; -13.5% in assay [5]; -15.9% in assay [6].

`O=CN(c1ccccc1)c1ccccc1`: the growth inhibition in assay [1] is 3.8%; in assay [2], -2.4%; in assay [3], -2.7%; in assay [4] it was -15.4%; in assay [5], -4.55%; in assay [6], -23.6%.

Take `COc1ccc(C2CC(c3c(C)nn(-c4ccccc4)c3-c3ccc(C)cc3O)=NN2c2ccccc2)cc1` (stereo unspecified): the growth inhibition is -3.95% in assay [1]; -12.3% in assay [2]; -11.1% in assay [3]; -2% in assay [4]; -3% in assay [5]; 50.5% in assay [6].

With `CCC(=O)OC1CCCCC1C1CCCCC1` (stereo unspecified), the growth inhibition in assay [1] was 1.55%; in assay [2], -2.35%; in assay [3], 8%; in assay [4], -37.6%; in assay [5], -3.45%; in assay [6], -3.9%.

Turning to `COc1ccc(/C=C/C(=O)C(C)(C)CN2CCCCC2)cc1`, the growth inhibition in assay [1] is 39.9%; in assay [2], 24.9%; in assay [3] it was 20.5%; in assay [4], 37.8%; in assay [5], 36.5%; in assay [6] it was 39.2%.
